High-throughput results deposited in PubChem by National Center for Advancing Translational Sciences (NCATS).
Rab9 prom act: activators of Rab9 promoter; AID 485297; Potency, µM (titrated, usually from 9.22 µM), without a hit: top-dose activation, negative = inhibition, hits mostly activators; Huh7 Rab9 promoter-luciferase reporter, luminescence, 24 h; 320,000 tested, 2.8% active; further: % of control where 0% means no effect; nearly all actives have a fitted effect of over 60% in size
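Promoter activation is measured as luciferase luminescence in Huh7 cells stably transfected with a Rab9 promoter–luciferase construct, following 24 h compound exposure at 37 °C and 10 min reagent incubation at ambient temperature.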
SMN2 splice up: enhancers of SMN2 splice variant expression; HEK293 SMN2-luciferase splicing reporter, luminescence, 30-36 h; Potency, µM (titrated, usually from 46.1 µM), without a hit: at the top dose activity change, positive = activation, most hits filed as activators; 210,000 tested, 2.8% active; further: % of control where 0% means no effect; nearly all actives have a fitted effect of over 55% in size
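qHTS luciferase splicing reporter: luminescence rises when SMN2 exon 7 is included in transfected HEK293 cells. Compound exposure lasted 30-36 h at 37C, with 4.5 mM final sodium butyrate as control, followed by a ONE-Glo read.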
ELG1 genotoxic: genotoxicity induction in ELG1-luciferase HEK293T cells; HEK293T ELG1-luciferase reporter, luminescence, 16 h; Potency, µM (doses to about 46 µM), for inactives: top-dose activity change, positive = activation, hits mostly activators; 330,000 tested, 1.3% active; AID 504466; further: % of control where 0% means no effect; nearly all actives have a fitted effect of over 60% in size
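Cells (2,000/well) expressing the ELG1-luciferase fusion are dosed by pin tool and kept 16 hr at 37 °C, 5% CO2. Signal comes from ONE-Glo luciferase reagent after 30 min at room temperature.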
FLuc modulator: counter-screen for miR-21 project: firefly luciferase inhibitors or activators | P08659 | purified FLuc, Km substrates, luminescence inhibition | 360,000 tested, 6.9% active | AID 588342 | Potency, µM (top dose mostly 57.5 µM), inactives show at the top dose activity change, negative = inhibition, actives largely listed as inhibitors;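 further: plate controls were vehicle for no effect and reference inhibitor for full effect; nearly all actives have a fitted effect of over 55% in size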
Target sequence (P08659 whole entry, looked up): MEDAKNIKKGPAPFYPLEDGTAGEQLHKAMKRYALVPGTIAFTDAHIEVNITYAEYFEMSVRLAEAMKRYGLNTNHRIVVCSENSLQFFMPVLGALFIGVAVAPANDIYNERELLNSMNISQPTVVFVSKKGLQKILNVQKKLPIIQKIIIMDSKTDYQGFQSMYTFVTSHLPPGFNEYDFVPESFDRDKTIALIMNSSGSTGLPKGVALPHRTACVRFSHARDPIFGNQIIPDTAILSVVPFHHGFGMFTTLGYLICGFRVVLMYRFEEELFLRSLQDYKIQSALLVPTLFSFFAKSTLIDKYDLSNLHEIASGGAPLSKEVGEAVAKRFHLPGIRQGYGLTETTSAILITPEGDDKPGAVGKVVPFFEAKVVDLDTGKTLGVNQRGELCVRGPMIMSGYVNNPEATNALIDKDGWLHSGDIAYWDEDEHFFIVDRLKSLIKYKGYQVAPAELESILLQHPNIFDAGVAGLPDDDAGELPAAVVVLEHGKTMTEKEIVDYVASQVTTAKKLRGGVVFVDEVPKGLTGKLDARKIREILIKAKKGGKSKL
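Purified P. pyralis luciferase (10nM final) with 10uM D-luciferin and 10uM ATP (Km levels) in 50mM Tris acetate pH 7.5, 10mM Mg acetate, 0.01% Tween-20, 0.05% BSA; qHTS 6-point titration, ~60 µM downward; luminescence read.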
NPC1 prom act: activators of NPC1 promoter; Huh7 NPC1 promoter luciferase reporter, 24 h; Potency, µM (highest dose often 9.22 µM), without a hit: at the top dose activation, actives largely listed as activators; 320,000 tested, 2.4% active; AID 485313; further: % of control where 0% means no effect; nearly all actives have a fitted effect of over 60% in size
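Luminescence from an NPC1 promoter-driven luciferase reporter in stably transfected Huh7 cells was measured after 24 h compound treatment at 37 °C, followed by 10 min ambient incubation with luciferase detection reagent.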
Starred values were filed as active, the others as inactive; [ ] = remark or other dose. A selection: hits, their analogues and other compounds. The true share with any hit is near 7.5%. The call rests on the fitted dose curve; in most records, active means well fitted curve in the direction sought with a large enough effect; inconclusive means small, poorly fitted or top-dose-only effect, or another doubt; inactive means no such curve, though single readings can be large; an effect the other way counts as inactive or inconclusive. Potency means the concentration at half of the fitted maximal effect.

How did CCCCCC(=O)OCCc1c(C)nc2nc[nH]n2c1=O do in these assays?
Rab9 prom act: -18%; SMN2 splice up: 13%; ELG1 genotoxic: -2%; FLuc modulator: -17%; NPC1 prom act: 1%

Results for CCOc1ccccc1NC(=O)C1CCCN1S(=O)(=O)c1ccc2nc(-c3ccccc3)[nH]c2c1 (configuration not stated) ?
FLuc modulator: -15%

What do the screens show for `CC(=O)Oc1ccc2c(=O)oc(-c3ccccc3)nc2c1`?
Rab9 prom act: 0%; ELG1 genotoxic: 1%; FLuc modulator: 7.6µM*; NPC1 prom act: 1%

Results for c1ccc(-c2noc(-c3ccc4c(c3)OCO4)n2)cc1 ?
Rab9 prom act: 0.28µM*; SMN2 splice up: 5µM*; ELG1 genotoxic: 0.41µM*; FLuc modulator: 0.48µM*; NPC1 prom act: 0.45µM*

Results for CCn1cc(C(=O)N2CCN(c3ccccc3F)CC2)c(=O)c2ccc(C)nc21 ?
Rab9 prom act: -3%; ELG1 genotoxic: 4%; FLuc modulator: -1%; NPC1 prom act: -1%

What do the screens show for `CCCCN(CCCC)c1ncnc2c1cnn2-c1cccc(C)c1`?
FLuc modulator: -8%

What do the screens show for `O=C(Nc1nnc(SCC(=O)N2CCCCC2)s1)c1cccs1`?
Rab9 prom act: 17%; SMN2 splice up: inconclusive; ELG1 genotoxic: 2%; FLuc modulator: 19µM*; NPC1 prom act: 2%

Results for CC(/C=N\NC(=O)c1ccc(C)nc1)=C\c1ccccc1 ?
Rab9 prom act: -3%; SMN2 splice up: 7%; ELG1 genotoxic: 2%; FLuc modulator: 8.5µM*; NPC1 prom act: 3%

How did CCOc1ccc(C(=O)CCC(=O)O)cc1 do in these assays?
Rab9 prom act: 5%; SMN2 splice up: 14%; ELG1 genotoxic: 1%; FLuc modulator: 3%; NPC1 prom act: -4%

How did O=C(NCCN1C(=O)C2C3C=CC(C3)C2C1=O)Nc1cccnc1 (configuration not stated) do in these assays?
Rab9 prom act: -4%; SMN2 splice up: -24%; ELG1 genotoxic: 4%; FLuc modulator: -3%; NPC1 prom act: 1%

What do the screens show for `Nc1nc(SCc2ccc(Cl)cc2)ns1`?
Rab9 prom act: 15%; SMN2 splice up: 4%; ELG1 genotoxic: 17%; FLuc modulator: inconclusive; NPC1 prom act: 19%

What do the screens show for `COc1ccc(CCN(C)C(=O)Cn2c(=O)oc3ccccc32)cc1OC`?
Rab9 prom act: -1%; ELG1 genotoxic: 4%; FLuc modulator: 3%; NPC1 prom act: 1%

What do the screens show for `COCc1cc(=O)n2[nH]c(-c3ccc(C)cc3)cc2n1`?
Rab9 prom act: 30%; SMN2 splice up: 50%; ELG1 genotoxic: 15µM*; FLuc modulator: 12µM*; NPC1 prom act: 24%

How did Cc1cccc(N=Cc2c(O)cc(C)oc2=O)c1 do in these assays?
Rab9 prom act: 2%; SMN2 splice up: 6%; ELG1 genotoxic: -5%; FLuc modulator: inconclusive; NPC1 prom act: -2%

How did Cc1ccccc1-c1nc2cc(Cl)ccc2o1 do in these assays?
Rab9 prom act: inconclusive; ELG1 genotoxic: inconclusive; FLuc modulator: 2.1µM*; NPC1 prom act: inconclusive

How did CC(CC(=O)Nc1ccc2c(c1)OCCO2)c1ccccc1 (configuration not stated) do in these assays?
Rab9 prom act: inconclusive; SMN2 splice up: 11µM*; ELG1 genotoxic: inconclusive; FLuc modulator: inconclusive; NPC1 prom act: inconclusive

What do the screens show for `COCCN1CCN(C(=O)c2cc(COc3ccc(Cl)cc3OC)on2)CC1`?
Rab9 prom act: 3.2µM*; ELG1 genotoxic: 21µM*; FLuc modulator: 11µM*; NPC1 prom act: inconclusive

What do the screens show for `COCc1cc(CNC(=O)C2CCC(=O)N(Cc3cccc(OC)c3)C2)[nH]n1` (configuration not stated)?
Rab9 prom act: -2%; ELG1 genotoxic: 1%; FLuc modulator: 0%; NPC1 prom act: 0%

What do the screens show for `Cc1ccc2cc3cc(C(=O)N4CCCCC4C)oc3nc2c1` (configuration not stated)?
Rab9 prom act: 1.6µM*; SMN2 splice up: 11µM*; ELG1 genotoxic: inconclusive; FLuc modulator: 3µM*; NPC1 prom act: 1.4µM*

What do the screens show for `CC#CC(=O)N1CCC(CCC(=O)N(C)Cc2ccccc2)CC1`?
Rab9 prom act: 0%; ELG1 genotoxic: 8%; FLuc modulator: 0%; NPC1 prom act: -6%

How did CCCN(/C=N/c1sc2c(c1C#N)CCCCC2)CCC do in these assays?
Rab9 prom act: 15%; SMN2 splice up: 7%; ELG1 genotoxic: 1%; FLuc modulator: 19µM*; NPC1 prom act: 26%

Results for O=C(C[n+]1cc(-c2ccc(F)cc2)n2c1CCC2)N1c2ccccc2Sc2ccccc21 ?
Rab9 prom act: 2.8µM*; SMN2 splice up: 76%; ELG1 genotoxic: inconclusive; FLuc modulator: 2.4µM*; NPC1 prom act: inconclusive

Results for Fc1ccccc1Nc1nc2ccccc2n2nnnc12 ?
Rab9 prom act: inconclusive; SMN2 splice up: inconclusive; ELG1 genotoxic: 13µM*; FLuc modulator: inconclusive; NPC1 prom act: 3%

How did CS(=O)(=O)c1ccccc1C(=O)Nc1ccc(-c2nc3ccccc3[nH]2)cc1 do in these assays?
Rab9 prom act: 3.5µM*; ELG1 genotoxic: 11%; FLuc modulator: 13µM*; NPC1 prom act: inconclusive

Results for CCCN(C(=O)CCl)C1=CCCCC1 ?
Rab9 prom act: -43%; ELG1 genotoxic: -15%; FLuc modulator: -1%; NPC1 prom act: -6%

How did COC(=O)CSc1nc2cc3c(cc2cc1C#N)OCO3 do in these assays?
Rab9 prom act: 0.79µM*; SMN2 splice up: 10µM*; ELG1 genotoxic: inconclusive; FLuc modulator: -6%; NPC1 prom act: 0.89µM*

Results for COc1cccc(Nc2cc(C)c3ccccc3n2)c1 ?
Rab9 prom act: -3%[1.84 µM]; ELG1 genotoxic: inconclusive; FLuc modulator: 24µM*; NPC1 prom act: 25%

What do the screens show for `O=C(O)c1cccnc1SCc1cn2cc(Br)ccc2n1`?
Rab9 prom act: -4%; SMN2 splice up: -1%; ELG1 genotoxic: -2%; FLuc modulator: 24µM*; NPC1 prom act: 0%

What do the screens show for `Cc1ccccc1Nc1nc(N)nc(COC(=O)C2CCCCC2)n1`?
Rab9 prom act: 13%; SMN2 splice up: 13%; ELG1 genotoxic: 12%; FLuc modulator: 15µM*; NPC1 prom act: -1%

Results for CC[C@H](Cc1c(I)cc(I)c(N)c1I)C(=O)O ?
SMN2 splice up: -4%[20.6 µM]

How did COC(=O)c1c(-c2ccccc2OC)sc2ccccc12 do in these assays?
Rab9 prom act: -4%; ELG1 genotoxic: -1%; FLuc modulator: -10%; NPC1 prom act: 0%

Results for COc1ccc2oc(=O)c(-c3nc(-c4cc(OC)c(OC)c(OC)c4)no3)cc2c1 ?
FLuc modulator: 1%

How did Fc1cccc(Cl)c1/C=N/n1c(-c2cccnc2)n[nH]c1=S do in these assays?
Rab9 prom act: 0%; SMN2 splice up: -49%; ELG1 genotoxic: 2%; FLuc modulator: inconclusive; NPC1 prom act: 0%
